# According to the supplement of paper PMC4466140:
# What was measured:
# Assay in all cases: SPOT peptide array binding signal intensity (averaged, normalized) (arbitrary units (background-subtracted, floor 0; scale differs between SH3 domains)); higher = stronger binding of the SH3 domain to the peptide
# SpBzz1-D2 = molecular target: SpBzz1-D2
# Procedure, shortened: (§1)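 SH3 domains from four yeast species were expressed as GST fusions in E. coli BL21(DE3) and purified on glutathione Sepharose. Each was incubated at 10 μg/ml overnight at 4°C in TBS-based blocking buffer on cellulose membranes bearing synthetic 15-mer peptides, in which serines replaced cysteines. Bound protein was detected with anti-GST antibody, an HRP anti-mouse secondary and luminol, then imaged and quantified with Genespotter. The binding signal is the normalized, background-subtracted spot intensity averaged over replicates, in arbitrary units that are not the same from one domain to another.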
# SpCyk3 = molecular target: SpCyk3
# Procedure, shortened: as §1
# SpHof1 = molecular target: SpHof1
# Procedure, shortened: as §1
# SpHof1-2 = molecular target: SpHof1-2
# Procedure, shortened: as §1
# SpHof1-3 = molecular target: SpHof1-3
# Procedure, shortened: as §1
# SpHse1 = molecular target: SpHse1
# Procedure, shortened: as §1
# SpLsb1 = molecular target: SpLsb1
# Procedure, shortened: as §1
# SpLsb4 = molecular target: SpLsb4
# Procedure, shortened: as §1
# SpMyo1 = molecular target: SpMyo1
# Procedure, shortened: as §1
# SpNbp2 = molecular target: SpNbp2
# Procedure, shortened: as §1
# SpPex13 = molecular target: SpPex13
# Procedure, shortened: as §1
# SpRvs167 = molecular target: SpRvs167
# Procedure, shortened: as §1
# SpSla1-D1-D2 = molecular target: SpSla1-D1-D2
# Procedure, shortened: as §1
# SpSla1-D3 = molecular target: SpSla1-D3
# Procedure, shortened: as §1
# AgAbp1 = molecular target: AgAbp1
# Procedure, shortened: as §1
# AgBbc1 = molecular target: AgBbc1
# Procedure, shortened: as §1
# AgBem1-D1 = molecular target: AgBem1-D1
# Procedure, shortened: as §1
# AgBzz1-D1 = molecular target: AgBzz1-D1
# Procedure, shortened: as §1
# AgBzz1-D2 = molecular target: AgBzz1-D2
# Procedure, shortened: as §1
# AgCyk3 = molecular target: AgCyk3
# Procedure, shortened: as §1
# AgFus1 = molecular target: AgFus1
# Procedure, shortened: as §1
# AgHof1 = molecular target: AgHof1
# Procedure, shortened: as §1
# AgHse1 = molecular target: AgHse1
# Procedure, shortened: as §1
# AgLsb1 = molecular target: AgLsb1
# Procedure, shortened: as §1
# AgLsb4 = molecular target: AgLsb4
# Procedure, shortened: as §1
# AgMyo5 = molecular target: AgMyo5
# Procedure, shortened: as §1
# AgNbp2 = molecular target: AgNbp2
# Procedure, shortened: as §1
# AgRvs167 = molecular target: AgRvs167
# Procedure, shortened: as §1
# AgSho1 = molecular target: AgSho1
# Procedure, shortened: as §1
# AgSla1-D1-D2 = molecular target: AgSla1-D1-D2
# Procedure, shortened: as §1
# AgSla1-D3 = molecular target: AgSla1-D3
# Procedure, shortened: as §1
# CaAbp1-D1 = molecular target: CaAbp1-D1
# Procedure, shortened: as §1
# CaAbp1-D2 = molecular target: CaAbp1-D2
# Procedure, shortened: as §1
# CaBbc1 = molecular target: CaBbc1
# Procedure, shortened: as §1
# CaBem1-D1 = molecular target: CaBem1-D1
# Procedure, shortened: as §1
# CaBzz1-D1 = molecular target: CaBzz1-D1
# Procedure, shortened: as §1
# CaBzz1-D2 = molecular target: CaBzz1-D2
# Procedure, shortened: as §1
# CaCyk3 = molecular target: CaCyk3
# Procedure, shortened: as §1
# CaFus1 = molecular target: CaFus1
# Procedure, shortened: as §1
# CaHof1 = molecular target: CaHof1
# Procedure, shortened: as §1
# CaHse1 = molecular target: CaHse1
# Procedure, shortened: as §1
# CaLsb1 = molecular target: CaLsb1
# Procedure, shortened: as §1
# CaLsb4 = molecular target: CaLsb4
# Procedure, shortened: as §1
# CaMyo5 = molecular target: CaMyo5
# Procedure, shortened: as §1
# CaNbp2 = molecular target: CaNbp2
# Procedure, shortened: as §1
# CaRvs167 = molecular target: CaRvs167
# Procedure, shortened: as §1
# CaRvs167-3 = molecular target: CaRvs167-3
# Procedure, shortened: as §1
# CaSho1 = molecular target: CaSho1
# Procedure, shortened: as §1
# CaSla1-D1-D2 = molecular target: CaSla1-D1-D2
# Procedure, shortened: as §1
# CaSla1-D3 = molecular target: CaSla1-D3
# Procedure, shortened: as §1
# ScAbp1 = molecular target: ScAbp1
# Procedure, shortened: as §1
# ScBbc1 = molecular target: ScBbc1
# Procedure, shortened: as §1
# ScBem1-D1 = molecular target: ScBem1-D1
# Procedure, shortened: as §1
# ScBzz1-D1 = molecular target: ScBzz1-D1
# Procedure, shortened: as §1
# ScBzz1-D2 = molecular target: ScBzz1-D2
# Procedure, shortened: as §1
# ScCyk3 = molecular target: ScCyk3
# Procedure, shortened: as §1
# ScFus1 = molecular target: ScFus1
# Procedure, shortened: as §1
# ScHof1 = molecular target: ScHof1
# Procedure, shortened: as §1
# ScHse1 = molecular target: ScHse1
# Procedure, shortened: as §1
# ScLsb1 = molecular target: ScLsb1
# Procedure, shortened: as §1
# ScLsb2 = molecular target: ScLsb2
# Procedure, shortened: as §1
# ScLsb3 = molecular target: ScLsb3
# Procedure, shortened: as §1
# ScLsb4 = molecular target: ScLsb4
# Procedure, shortened: as §1
# ScMyo3 = molecular target: ScMyo3
# Procedure, shortened: as §1
# ScMyo5 = molecular target: ScMyo5
# Procedure, shortened: as §1
# ScNbp2 = molecular target: ScNbp2
# Procedure, shortened: as §1
# ScPex13 = molecular target: ScPex13
# Procedure, shortened: as §1
# ScRvs167 = molecular target: ScRvs167
# Procedure, shortened: as §1
# ScSho1 = molecular target: ScSho1
# Procedure, shortened: as §1
# ScSla1-D1-D2 = molecular target: ScSla1-D1-D2
# Procedure, shortened: as §1
# ScSla1-D3 = molecular target: ScSla1-D3
# Procedure, shortened: as §1
# SpAbp1-D1 = molecular target: SpAbp1-D1
# Procedure, shortened: as §1
# SpBbc1 = molecular target: SpBbc1
# Procedure, shortened: as §1
# SpBzz1-D1 = molecular target: SpBzz1-D1
# Procedure, shortened: as §1
binder,measurement,setting,value
IVNKPLPPLPVAGSS,SPOT peptide array binding signal intensity,SpBzz1-D2,≤ 0
same,SPOT peptide array binding signal intensity,SpCyk3,3
same,SPOT peptide array binding signal intensity,SpHof1,2930
same,SPOT peptide array binding signal intensity,SpHof1-2,3490
same,SPOT peptide array binding signal intensity,SpHof1-3,5540
same,SPOT peptide array binding signal intensity,SpHse1,15
same,SPOT peptide array binding signal intensity,SpLsb1,47
same,SPOT peptide array binding signal intensity,SpLsb4,1.5
same,SPOT peptide array binding signal intensity,SpMyo1,184
same,SPOT peptide array binding signal intensity,SpNbp2,11
same,SPOT peptide array binding signal intensity,SpPex13,15
same,SPOT peptide array binding signal intensity,SpRvs167,1580
same,SPOT peptide array binding signal intensity,SpSla1-D1-D2,1200
same,SPOT peptide array binding signal intensity,SpSla1-D3,≤ 0
HKVLRPFLLRRLKKD,SPOT peptide array binding signal intensity,AgAbp1,172
same,SPOT peptide array binding signal intensity,AgBbc1,≤ 0
same,SPOT peptide array binding signal intensity,AgBem1-D1,≤ 0
same,SPOT peptide array binding signal intensity,AgBzz1-D1,1.5
same,SPOT peptide array binding signal intensity,AgBzz1-D2,31.5
same,SPOT peptide array binding signal intensity,AgCyk3,≤ 0
same,SPOT peptide array binding signal intensity,AgFus1,479
same,SPOT peptide array binding signal intensity,AgHof1,39.4
same,SPOT peptide array binding signal intensity,AgHse1,2970
same,SPOT peptide array binding signal intensity,AgLsb1,0.5
same,SPOT peptide array binding signal intensity,AgLsb4,19.5
same,SPOT peptide array binding signal intensity,AgMyo5,≤ 0
same,SPOT peptide array binding signal intensity,AgNbp2,45.8
same,SPOT peptide array binding signal intensity,AgRvs167,0.5
same,SPOT peptide array binding signal intensity,AgSho1,156
same,SPOT peptide array binding signal intensity,AgSla1-D1-D2,27
same,SPOT peptide array binding signal intensity,AgSla1-D3,2.75
same,SPOT peptide array binding signal intensity,CaAbp1-D1,569
same,SPOT peptide array binding signal intensity,CaAbp1-D2,617
same,SPOT peptide array binding signal intensity,CaBbc1,≤ 0
same,SPOT peptide array binding signal intensity,CaBem1-D1,3.5
same,SPOT peptide array binding signal intensity,CaBzz1-D1,≤ 0
same,SPOT peptide array binding signal intensity,CaBzz1-D2,≤ 0
same,SPOT peptide array binding signal intensity,CaCyk3,≤ 0
same,SPOT peptide array binding signal intensity,CaFus1,2980
same,SPOT peptide array binding signal intensity,CaHof1,7.63e-06
same,SPOT peptide array binding signal intensity,CaHse1,124
same,SPOT peptide array binding signal intensity,CaLsb1,≤ 0
same,SPOT peptide array binding signal intensity,CaLsb4,≤ 0
same,SPOT peptide array binding signal intensity,CaMyo5,≤ 0
same,SPOT peptide array binding signal intensity,CaNbp2,715
same,SPOT peptide array binding signal intensity,CaRvs167,6.08
same,SPOT peptide array binding signal intensity,CaRvs167-3,281
same,SPOT peptide array binding signal intensity,CaSho1,736
same,SPOT peptide array binding signal intensity,CaSla1-D1-D2,8.5
same,SPOT peptide array binding signal intensity,CaSla1-D3,15.5
same,SPOT peptide array binding signal intensity,ScAbp1,271
same,SPOT peptide array binding signal intensity,ScBbc1,≤ 0
same,SPOT peptide array binding signal intensity,ScBem1-D1,19.5
same,SPOT peptide array binding signal intensity,ScBzz1-D1,22.5
same,SPOT peptide array binding signal intensity,ScBzz1-D2,≤ 0
same,SPOT peptide array binding signal intensity,ScCyk3,38
same,SPOT peptide array binding signal intensity,ScFus1,742
same,SPOT peptide array binding signal intensity,ScHof1,≤ 0
same,SPOT peptide array binding signal intensity,ScHse1,2170
same,SPOT peptide array binding signal intensity,ScLsb1,≤ 0
same,SPOT peptide array binding signal intensity,ScLsb2,≤ 0
same,SPOT peptide array binding signal intensity,ScLsb3,≤ 0
same,SPOT peptide array binding signal intensity,ScLsb4,≤ 0
same,SPOT peptide array binding signal intensity,ScMyo3,1.12
same,SPOT peptide array binding signal intensity,ScMyo5,2.5
same,SPOT peptide array binding signal intensity,ScNbp2,102
same,SPOT peptide array binding signal intensity,ScPex13,0.5
same,SPOT peptide array binding signal intensity,ScRvs167,3.42
same,SPOT peptide array binding signal intensity,ScSho1,994
same,SPOT peptide array binding signal intensity,ScSla1-D1-D2,≤ 0
same,SPOT peptide array binding signal intensity,ScSla1-D3,3.25
same,SPOT peptide array binding signal intensity,SpAbp1-D1,250
same,SPOT peptide array binding signal intensity,SpBbc1,3
same,SPOT peptide array binding signal intensity,SpBzz1-D1,70
same,SPOT peptide array binding signal intensity,SpBzz1-D2,7.63e-06
same,SPOT peptide array binding signal intensity,SpCyk3,1.5
same,SPOT peptide array binding signal intensity,SpHof1,74.8
same,SPOT peptide array binding signal intensity,SpHof1-2,4
same,SPOT peptide array binding signal intensity,SpHof1-3,1720
same,SPOT peptide array binding signal intensity,SpHse1,2230
same,SPOT peptide array binding signal intensity,SpLsb1,≤ 0
same,SPOT peptide array binding signal intensity,SpLsb4,≤ 0
same,SPOT peptide array binding signal intensity,SpMyo1,2.62
same,SPOT peptide array binding signal intensity,SpNbp2,222
same,SPOT peptide array binding signal intensity,SpPex13,13.5
same,SPOT peptide array binding signal intensity,SpRvs167,0.333
same,SPOT peptide array binding signal intensity,SpSla1-D1-D2,≤ 0
same,SPOT peptide array binding signal intensity,SpSla1-D3,5.5
